Measured values published in PubChem BioAssay AID1159580 (chemical genetic matrix, 2015).
The whole screen tested about 5,500 compounds, of which about 2,000 (36%) were called active. Roughly 18% stayed inconclusive and do not appear here. Rule as the data show it: active = normalized growth mostly below about 0.91 (no sharp cut-off); inconclusive = no clear call, values can overlap the other calls; inactive = mostly above about 0.92. The list shows a part of the results.

Assay: chemical genetic growth profiling, strain panel (AID 1159580);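 also: tested at 20 µM; growth read once vehicle control cultures reached saturation at 30 °C; 1 = growth at the plate median or of vehicle wells; lower values mean less growth of the strain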
Settings: growth OD

Measured: normalized growth

N#C/C(=C\c1cccc(O)c1)C(=O)O
inactive: S. cerevisiae deletion strains, locus YJR075W, strain HOC1, active compounds read low 0.98 | S. cerevisiae deletion strains, locus YKL009W, strain mrt4, active compounds read low 0.989 | S. cerevisiae deletion strains, locus YKL068W, active compounds read low 0.998 | S. cerevisiae deletion strains, locus YKL085W, strain MDH1 (second series), active compounds read low 0.951 | S. cerevisiae deletion strains, locus YKL085W, strain MDH1, active compounds read low 0.951 | S. cerevisiae deletion strains, locus YKL160W, strain elf1, active compounds read low 0.977 | S. cerevisiae deletion strains, locus YKL190W, strain CNB1, active compounds read low 0.99 | S. cerevisiae deletion strains, locus YKR001C, strain vps1, active compounds read low 1 | S. cerevisiae deletion strains, locus YKR026C, strain gcn3, active compounds read low 1 | S. cerevisiae deletion strains, locus YKR091W, strain srl3, active compounds read low 0.976 | S. cerevisiae deletion strains, locus YLL001W, strain dnm1, active compounds read low 1.03 | S. cerevisiae deletion strains, locus YLL026W, active compounds read low 0.974 | S. cerevisiae deletion strains, locus YLL041C, strain sdh2, active compounds read low 0.984 | S. cerevisiae deletion strains, locus YLR027C, strain aat2, active compounds read low 0.985 | S. cerevisiae deletion strains, locus YLR039C, strain RIC1, active compounds read low 1.01 | S. cerevisiae deletion strains, locus YLR058C, strain SHM2, active compounds read low 0.979 | S. cerevisiae deletion strains, locus YLR102C, strain apc9, active compounds read low 0.988 | S. cerevisiae deletion strains, locus YLR113W, strain HOG1, active compounds read low 0.971 | S. cerevisiae deletion strains, locus YLR221C, strain rsa3, active compounds read low 1.02 | S. cerevisiae deletion strains, locus YLR258W, strain gsy2, active compounds read low 0.977 | S. cerevisiae deletion strains, locus YLR262C, strain YPT6 (second series), active compounds read low 0.974 | S. cerevisiae deletion strains, locus YLR262C, strain YPT6, active compounds read low 0.957 | S. cerevisiae deletion strains, locus YLR268W, strain sec22, active compounds read low 0.987 | S. cerevisiae deletion strains, locus YLR320W, strain mms22, active compounds read low 1.03 | S. cerevisiae deletion strains, locus YLR330W, strain CHS5, active compounds read low 0.989 | S. cerevisiae deletion strains, locus YLR342W, strain FKS1 (second series), active compounds read low 1.09 | S. cerevisiae deletion strains, locus YLR342W, strain FKS1, active compounds read low 0.99 | S. cerevisiae deletion strains, locus YLR357W, strain rsc2, active compounds read low 0.988 | S. cerevisiae deletion strains, locus YLR370C, strain arc18, active compounds read low 0.978 | S. cerevisiae deletion strains, locus YLR371W, strain rom2, active compounds read low 1 | S. cerevisiae deletion strains, locus YLR384C, strain iki3, active compounds read low 0.991 | S. cerevisiae deletion strains, locus YLR418C, strain cdc73, active compounds read low 0.964 | S. cerevisiae deletion strains, locus YML016C, strain PPZ1, active compounds read low 1 | S. cerevisiae deletion strains, locus YML032C, strain rad52, active compounds read low 1.02 | S. cerevisiae deletion strains, locus YML120C, strain ndi1, active compounds read low 0.992 | S. cerevisiae deletion strains, locus YML124C, strain tub3, active compounds read low 1 | S. cerevisiae deletion strains, locus YMR058W, strain fet3, active compounds read low 0.997 | S. cerevisiae deletion strains, locus YMR078C, strain ctf18, active compounds read low 0.996 | S. cerevisiae deletion strains, locus YMR125W, strain sto1, active compounds read low 0.991 | S. cerevisiae deletion strains, locus YMR129W, active compounds read low 0.964 | S. cerevisiae deletion strains, locus YMR205C, strain PFK2, active compounds read low 1.02 | S. cerevisiae deletion strains, locus YMR223W, strain ubp8, active compounds read low 1.05 | S. cerevisiae deletion strains, locus YMR231W, strain pep5, active compounds read low 0.991 | S. cerevisiae deletion strains, locus YMR263W, strain SAP30, active compounds read low 0.979 | S. cerevisiae deletion strains, locus YMR307W, strain GAS1, active compounds read low 1.08 | S. cerevisiae deletion strains, locus YNL067W, strain RPL9B, active compounds read low 0.989 | S. cerevisiae deletion strains, locus YNL071W, strain lat1, active compounds read low 0.997 | S. cerevisiae deletion strains, locus YNL128W, strain TEP1, active compounds read low 0.928 | S. cerevisiae deletion strains, locus YNL153C, strain GIM3, active compounds read low 0.984 | S. cerevisiae deletion strains, locus YNL183C, strain NPR1, active compounds read low 0.915 | S. cerevisiae deletion strains, locus YNL209W, strain ssb2, active compounds read low 1 | S. cerevisiae deletion strains, locus YNL233W, strain BNI4, active compounds read low 1.01 | S. cerevisiae deletion strains, locus YNL248C, strain rpa49, active compounds read low 0.963 | S. cerevisiae deletion strains, locus YNL250W, strain rad50, active compounds read low 0.991 | S. cerevisiae deletion strains, locus YNL271C, strain bni1, active compounds read low 1.01 | S. cerevisiae deletion strains, locus YNL298W, strain CLA4, active compounds read low 1 | S. cerevisiae deletion strains, locus YNL307C, strain MCK1, active compounds read low 1.03 | S. cerevisiae deletion strains, locus YNL322C, strain KRE1 (second series), active compounds read low 0.952 | S. cerevisiae deletion strains, locus YNL322C, strain KRE1, active compounds read low 0.979 | S. cerevisiae deletion strains, locus YNR049C, strain mso1, active compounds read low 0.961 | S. cerevisiae deletion strains, locus YNR052C, strain pop2, active compounds read low 0.995 | S. cerevisiae deletion strains, locus YOL006C, strain TOP1, active compounds read low 0.975 | S. cerevisiae deletion strains, locus YOL012C, strain htz1 1.3 | S. cerevisiae deletion strains, locus YOL147C, strain pex11, active compounds read low 0.994 | S. cerevisiae deletion strains, locus YOR001W, strain rrp6, active compounds read low 1.02 | S. cerevisiae deletion strains, locus YOR061W, strain CKA2, active compounds read low 0.96 | S. cerevisiae deletion strains, locus YOR069W, strain VPS5, active compounds read low 0.997 | S. cerevisiae deletion strains, locus YOR070C, strain gyp1, active compounds read low 0.993 | S. cerevisiae deletion strains, locus YOR080W, strain dia2, active compounds read low 0.984 | S. cerevisiae deletion strains, locus YOR083W, strain WHI5, active compounds read low 0.916 | S. cerevisiae deletion strains, locus YOR106W, strain vam3, active compounds read low 0.924 | S. cerevisiae deletion strains, locus YOR136W, strain idh2, active compounds read low 1.01 | S. cerevisiae deletion strains, locus YOR144C, strain elg1, active compounds read low 0.989 | S. cerevisiae deletion strains, locus YOR184W, strain ser1, active compounds read low 1.06 | S. cerevisiae deletion strains, locus YOR231W, strain MKK1, active compounds read low 0.973 | S. cerevisiae deletion strains, locus YOR265W, strain rbl2, active compounds read low 0.964 | S. cerevisiae deletion strains, locus YOR270C, strain vph1, active compounds read low 0.997 | S. cerevisiae deletion strains, locus YOR290C, strain snf2, active compounds read low 0.967 | S. cerevisiae deletion strains, locus YOR316C, strain cot1, active compounds read low 0.986 | S. cerevisiae deletion strains, locus YPL051W, strain arl3, active compounds read low 0.981 | S. cerevisiae deletion strains, locus YPL055C, strain LGE1, active compounds read low 0.96 | S. cerevisiae deletion strains, locus YPL078C, strain atp4, active compounds read low 0.991 | S. cerevisiae deletion strains, locus YPL106C, strain sse1, active compounds read low 0.961 | S. cerevisiae deletion strains, locus YPL240C, strain hsp82, active compounds read low 0.986 | S. cerevisiae deletion strains, locus YPL241C, strain CIN2, active compounds read low 0.987 | S. cerevisiae deletion strains, locus YPL256C, strain CLN2, active compounds read low 0.977 | S. cerevisiae deletion strains, locus YPR119W, strain clb2, active compounds read low 0.987 | S. cerevisiae deletion strains, locus YPR141C, strain kar3, active compounds read low 0.975 | S. cerevisiae deletion strains, locus YPR163C, strain tif3, active compounds read low 0.998 | S. cerevisiae deletion strains, locus YPR167C, strain met16, active compounds read low 0.981 | S. cerevisiae deletion strains, strain wtn01, active compounds read low 0.98 | S. cerevisiae strains, strain wild type, active compounds read low 1.02
